Assay outcomes as filed in PubChem BioAssay.
Sampled rows, rich in hits. Any-hit rate of the full collection: about 1.8%.
HEK293 tox = cytotoxicity counter-screen for GLP-1 receptor inverse agonists. AID 624418. HEK293 cAMP-luciferase reporter cells, luminescence, 24 h. Potency, µM (highest dose often 38.3 µM), hits mostly inhibitors. actives 0.13% (n = 410,000);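 note: loss of luciferase light is scored as toxicity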
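Quantitative HTS format, 1536 wells, 200 cells/uL seeded. Compounds: 23 nL, 24 h, 37 °C. Detection: luciferase reagent, luminescence at 12 min RT; decreased signal taken as cytotoxic.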
GLP1R inv ag = inverse agonists of human GLP-1 receptor; P43220; HEK293 GLP-1R CRE-luciferase, luminescence, 24 h; GLP-1R form is constitutively active; Potency, µM (doses to about 38.3 µM), most hits filed as inhibitors; actives 1.6% (n = 410,000); AID 624417; note: nearly all actives have a fitted effect of over 55% in size
Target sequence (P43220 whole entry, looked up): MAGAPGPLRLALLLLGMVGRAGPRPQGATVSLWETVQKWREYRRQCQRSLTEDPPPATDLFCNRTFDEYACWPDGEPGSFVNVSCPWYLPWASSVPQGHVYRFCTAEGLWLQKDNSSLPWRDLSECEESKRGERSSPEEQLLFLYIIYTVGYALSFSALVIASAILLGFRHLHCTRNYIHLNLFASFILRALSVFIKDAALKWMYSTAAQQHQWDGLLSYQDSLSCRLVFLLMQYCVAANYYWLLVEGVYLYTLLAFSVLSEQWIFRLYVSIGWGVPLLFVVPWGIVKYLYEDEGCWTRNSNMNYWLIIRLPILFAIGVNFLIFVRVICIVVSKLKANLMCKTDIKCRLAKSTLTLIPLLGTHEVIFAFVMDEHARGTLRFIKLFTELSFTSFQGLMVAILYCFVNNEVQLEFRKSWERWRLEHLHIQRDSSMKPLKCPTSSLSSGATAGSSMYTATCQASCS
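Constitutively active GLP-1R drives a cAMP-responsive luciferase in stably transfected HEK293 cells; test compounds are added after overnight (12 h) attachment and left 24 hr, and signal loss in luminescence marks inhibition.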
RGS4 inhibitor = human RGS4 inhibition | Transcreener GDP fluorescence polarization, RGS4-accelerated GTP hydrolysis | Potency, µM (highest dose often 114 µM), most hits filed as inhibitors | actives 0.039% (n = 390,000) | AID 504845; note: nearly all actives have a fitted effect of over 75% in size
Target sequence (P49798 whole entry, looked up): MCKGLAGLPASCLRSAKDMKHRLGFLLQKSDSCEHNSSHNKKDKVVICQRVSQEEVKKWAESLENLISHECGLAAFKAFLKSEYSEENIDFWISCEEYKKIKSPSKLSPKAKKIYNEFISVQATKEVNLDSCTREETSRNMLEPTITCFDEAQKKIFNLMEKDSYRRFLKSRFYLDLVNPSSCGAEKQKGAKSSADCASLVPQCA
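MLSMR compounds (23 nl, pin-transferred) preincubated 10 min at room temperature with a 500nM (2x) first reagent, then RGS4 at 900nM (2x) plus Transcreener GDP mix added; fluorescence polarization (620/688 nm) read before and after 90 min at 30 °C.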
GCN5L2 inh = GCN5L2 (KAT2A) acetyltransferase inhibition | Potency, µM (series often up to 58.9 µM), hits mostly inhibitors | GCN5L2 HAT assay, ThioGlo1 CoA-SH fluorescence | Q92830 | actives 0.21% (n = 390,000) | AID 504327
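Fluorescence readout, Ex340nm/Em540nm: ThioGlo1 (50uM final) reacts with free CoA thiol released as 20nM GCN5L2 acetylates H3(1-25) peptide (75uM) using acetyl-CoA (70uM). Compound and enzyme sat 15 min beforehand; 20 min room-temperature reaction.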
GLP-1R agonist = agonists of human GLP-1 receptor | P43220 | HEK293 GLP-1R CRE-luciferase, luminescence, 4-6 h; cells express a hypersensitive GLP-1R form | Potency, µM (top dose mostly 45.6 µM), usual class: activators | actives 0.007% (n = 380,000) | AID 624172
PTHR1 ag = agonists of human PTHR1 parathyroid hormone receptor | Q03431 | HEK293 GP2 PTHR1 cells, GloSensor cAMP luminescence, 1 h | Potency, µM (doses to about 115 µM), actives largely listed as activators | actives 0.075% (n = 410,000) | AID 743266; note: nearly all actives have a fitted effect of over 55% in size
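HEK-293-derived GP2 cells expressing PTHR1 and a GloSensor cAMP reporter, 3,000/well, plated overnight, given luciferin plus IBMX (each 0.5 mM as added) for 1 h at 37 °C, then compound for 1 h at 37 °C. Luminescence was read after 15 min at room temperature.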
Numbers stand for hits; n = inactive; u = inconclusive; x = no result given; ! = a repeat was not active; [ ] = dose if it differs, or a comment. Calls come from the whole dose curve; as a rule, active = well fitted curve in the direction sought with a large enough effect; inconclusive = small, poorly fitted or top-dose-only effect, or another doubt; inactive = no such curve, though single readings can be large; an effect the other way counts as inactive or inconclusive.

SMILES | HEK293 tox | GLP1R inv ag | RGS4 inhibitor | GCN5L2 inh | GLP-1R agonist | PTHR1 ag
CC1(c2ccccc2)NC(=O)N(CC(=O)Nc2ccc3c(c2)CCC3)C1=O (stereo not given) | n | 10µM | n | n | n | n
COc1ccccc1-c1sc2cc3c(cc2c1-c1ccc(OCCN2CCCCC2)cc1)OCO3 | u | 13µM | n | n | n | n
NC(Cc1ccccc1)c1csc(Nc2ccc(C(=O)c3ccccc3)cc2)n1 (stereo not given) | u | 10µM | x | x | n | n
COc1ccc(Br)cc1CNC(=O)CCCc1cn(C)c2ccccc12 | n | 22.4µM | n | n | n | n
CC(C)[C@@H]1NC(=O)[C@H](CCCCN)NC(=O)[C@@H](Cc2c[nH]c3ccccc23)NC(=O)[C@H](Cc2ccc(O)cc2)NC(=O)[C@@H](NC(=O)[C@H](N)Cc2ccccc2)CSSC[C@@H](C(=O)N[C@@H](Cc2c[nH]c3ccccc23)C(N)=O)NC1=O | x | x | x | n | x | x
CSc1ncc(Cl)c(C(=O)Nc2c(C(=O)c3ccc(C)c(F)c3)oc3ccccc23)n1 | n | n | n | n | x | n
C=CCNC(=O)c1onc(CSc2ccc(Cl)cc2)c1C(=O)O | n | 2.2µM | n | n | n | n
Oc1ccc(COCc2ccccc2)c2cccnc12 | n | 10µM | n[11.4 µM] | 25.1µM! | n | n
Cc1cc(C)c(OCCOCCN2CCNCC2)c(C)c1 | n | 10µM | n | n | n | n
CCCNC(=O)c1ccc2nc(-c3ccccc3)c(-c3ccccc3)nc2c1 | n | 3.5µM | n[11.4 µM] | n | n | n
COc1cc(NS(=O)(=O)c2ccc(OC)c(C)c2C)c(OC)cc1Cl | n | 4µM | n | n | n | n
CCC1CN(C(=O)N2CCC(C(=O)NCCc3ccc(OC)cc3OC)CC2)c2ccccc2O1 (stereo not given) | n | u | n | n | n | n
COc1ccccc1CNC(=O)CCn1c(=O)c2ccccc2n(CC(=O)Nc2ccc(C)cc2C)c1=O | n | n | n | n | n | n
Cc1ccc2nc(-c3ccc(NC(=S)NC(=O)C(C)C)cc3)sc2c1 | n | n | n | n | n | n
COc1ccc(CN(C(=O)c2nsc(Cl)c2Cl)C(C(=O)NC2CCCC2)c2ccc(C)cc2)cc1 (stereo not given) | n | u | n | n | n | n
c1ccc2nc(N3CCCC3)c(N3CCCCC3)nc2c1 | n | 11.2µM | n | x | n | n
C[C@@H]1CC=C[C@H]2[C@H]1C(=O)N(Cc1ccccc1)[C@H]2c1cccc([N+](=O)[O-])c1 | n | 7.1µM | n | n | n | n
CC1CCCC/C1=N/Nc1ccc([N+](=O)[O-])cc1[N+](=O)[O-] (stereo not given) | n | n | n | n | n | n
C=C1c2cccc(O)c2C(O)=C2C(=O)[C@@]3(O)C(O)=C(C(N)=O)C(=O)[C@@H](N(C)C)[C@@H]3[C@@H](O)[C@H]12 | x | x | x | 3.5µM | n | x
Cc1ccc(N/N=C/c2c(O)cc(C)oc2=O)cc1 | n | u | n | n | n | n
COc1ccccc1CN(C)C(=O)COC(=O)c1cc(C)oc1C | n | u | n | n | n | n
Oc1[nH]c2ccccc2c1N=NC(=S)NCC1CCCO1 (stereo not given) | u | n | n | n | n | n
CC(C)CN(C(=O)Cn1c(C(F)(F)F)nc2ccccc21)c1c(N)n(Cc2ccccc2)c(=O)[nH]c1=O | n | n | n | x | n | n
Cc1ccc(-n2nc(C)c3c(C)cc(=O)n(CC(=O)NC(C)c4ccccc4)c32)cc1 (stereo not given) | n | n | n | n | x | n
O=C(Nc1ccc(Nc2ccccc2)cc1)c1ccc(Cl)c([N+](=O)[O-])c1 | u | u | n | n | n | n
SMILES | HEK293 tox | GLP1R inv ag | RGS4 inhibitor | GCN5L2 inh | GLP-1R agonist | PTHR1 ag
CC(C)c1cc(C(C)C)c(S(=O)(=O)N2c3ccccc3[C@@]3(Br)C[C@H]4C(=O)N[C@@H](Cc5ccccc5)C(=O)N4[C@@H]23)c(C(C)C)c1 | n | 5.6µM | n | x | n | n
Cc1ccc2occ(CC(=O)N(Cc3ccc(Cl)cc3)C3CCS(=O)(=O)C3)c2c1 (stereo not given) | n | 11µM | n | n | x | n
Cc1ccccc1C(=O)N(Cc1ccc(N(C)C)cc1)Cc1ccco1 | n | u | n | n | x | n
C=CCN1C(=O)NC(c2ccc(OC)cc2)(C(F)(F)F)S/C1=C(\C#N)c1nnc(N2CCOCC2)n1-c1ccccc1 (stereo not given) | 10µM | u | n | n | n | n
O=C(NC1CCCC1)C(c1ccncc1)N(Cc1ccccc1)C(=O)Cc1cccs1 (stereo not given) | n | n | n | n | n | n
Cc1c(Br)c([N+](=O)[O-])nn1CC(=O)N1CCc2ccccc2C1 | n | n | n | n | n | n
O=C(Nc1ccc(F)cc1)C(NC1CCCCC1)c1ccccc1 (stereo not given) | n | 7.94µM | n | n | n | n
CC[C@H](C)[C@H](NC(=O)[C@H](CCC(=O)O)NC(=O)[C@@H](N)CO)C(=O)N[C@@H](CCC(N)=O)C(=O)N[C@@H](CC(C)C)C(=O)N[C@@H](CCSC)C(=O)N[C@@H](Cc1cnc[nH]1)C(=O)N[C@@H](CC(N)=O)C(=O)N[C@@H](CC(C)C)C(=O)NCC(=O)N[C@@H](CCCCN)C(=O)N[C@@H](Cc1cnc[nH]1)C(=O)N[C@@H](CC(C)C)C(=O)N[C@@H](C)C(=O)N[C@@H](CO)C(=O)N[C@H](C(=O)N[C@@H](CCC(=O)O)C(=O)N[C@@H](CCCNC(=N)N)C(=O)N[C@@H](CCSC)C(=O)N[C@@H](CCC(N)=O)C(=O)N[C@@H](Cc1c[nH]c2ccccc12)C(=O)N[C@@H](CC(C)C)C(=O)N[C@@H](CCCNC(=N)N)C(=O)N[C@@H](CCCCN)C(=O)N[C@@H](CCCCN)C(=O)N[C@@H](CC(C)C)C(=O)N[C@@H](CCC(N)=O)C(=O)N[C@@H](CC(=O)O)C(=O)N[C@H](C(=O)N[C@@H](Cc1cnc[nH]1)C(=O)N[C@@H](CC(N)=O)C(=O)N[C@@H](Cc1ccccc1)C(=O)O)C(C)C)C(C)C | x | x | x | n | x | x
COc1c(C)cc(Br)cc1C(=O)Nc1ccc(Cc2ccncc2)cc1 | n | 10µM | n | n | n | n
COc1cc(N2CN=c3s/c(=C\c4ccccn4)c(=O)n3C2)cc(OC)c1OC | n | n | n[11.4 µM] | n | n | n
CCOc1ccccc1NC(=O)c1nnn(CC(=O)Nc2ccc3c(c2)OCO3)c1N | n | n | n | n | n | n
NC(=S)NN=C1CCC(C2CCCCC2)CC1 (stereo not given) | u | 2.2µM | u | x | n | n
OCCC1CN(C/C=C/c2ccco2)CCN1Cc1ccccc1 (stereo not given) | n | n | n | n | n | n
CCN(CC)C(=S)NC(=O)c1cccnc1 | u | n | n | n | n | n
CC(C)(CNC(=O)/C=C/c1ccc(F)cc1)CNC(=O)/C=C/c1ccc(F)cc1 | n | 6.3µM | n | n | n | n
O=C(c1ccc2c(=O)n3c(nc2c1)CCCCC3)N1CCN(c2ccc(Cl)cc2)CC1 | n | 7.1µM | n | u | n | n
Clc1ccc(-n2nnnc2Sc2ncnc3sccc23)cc1 | u | 7.9µM | n | x | n | n
CCOc1ccc(-c2onc(C(F)(F)F)c2-c2cscn2)c(O)c1 | n | n | n | n | n | n
CN1CCN(c2ccc3sc(-n4ccc5ccccc54)nc3c2)CC1 | n | 6.3µM | x | x | n | n
C[C@@H]1CN(C(=O)c2nc3ccc(Cl)cn3c2CN2CCc3sccc3C2)C[C@H](C)O1 | n | n | n | n | n | n
